Experimental data: PubChem BioAssay AID2284334 (EPA ToxCast)
Records with an inconclusive call do not appear. Activity calls are given as the source filed them. How the source made its calls: active means hit-call score of the fitted dose curve at least 0.9, where 1 is the maximum; inconclusive means response in the unintended direction; inactive means score below 0.9.

Molecular target: human Peroxisome Proliferator-activated Receptor alpha (PPARa), PPARA (gene 5465) (UniProt Q07869)
Assay: ATG_hPPARa_EcoTox2: Attagene TRANS-FACTORIAL EcoTox-2 HepG2 Assay for human Peroxisome Proliferator-activated Receptor alpha (PPARa)
Procedure: ATG_EcoTox2 is a cell-based, multiplexed assay created by modifying the existing Attagene TRANS-FACTORIAL system to include a panel of nuclear receptors from some or all the following species: human (Homo sapiens), african clawed frog (Xenopus laevis), rainbow trout (Oncorhynchus mykiss), japanese medaka (Oryzias latipes), and zebrafish (Danio rerio). The ECOTOX2-FACTORIAL format uses HepG2, a human liver cell line, with measurements taken at 24 hours after chemical dosing in a 24-well plate. ATG_hPPARa_EcoTox2 is one of 29 assay components calculated in the ATG_EcoTox2 assay. It is designed to make measurements of mRNA induction, a form of inducible reporter, as detected with fluorescence intensity signals by Reverse transcription polymerase chain reaction (RT-PCR) and Capillary electrophoresis technology.The assay endpoint ATG_hPPARa_EcoTox2 was analyzed in the positive analysis fitting direction relative to DMSO as the negative control and baseline of activity. Using a type of inducible reporter, measures of mRNA for gain-of-signal activity can be used to understand the reporter gene at the transcription factor-level as they relate to the gene PPARa. Furthermore, this assay endpoint can be referred to as a primary readout, because this assay has produced multiple assay endpoints where this one serves a reporter gene function. […]

human Peroxisome Proliferator-activated Receptor alpha (PPARa), PPARA (gene 5465), sequence (Q07869 whole entry, looked up): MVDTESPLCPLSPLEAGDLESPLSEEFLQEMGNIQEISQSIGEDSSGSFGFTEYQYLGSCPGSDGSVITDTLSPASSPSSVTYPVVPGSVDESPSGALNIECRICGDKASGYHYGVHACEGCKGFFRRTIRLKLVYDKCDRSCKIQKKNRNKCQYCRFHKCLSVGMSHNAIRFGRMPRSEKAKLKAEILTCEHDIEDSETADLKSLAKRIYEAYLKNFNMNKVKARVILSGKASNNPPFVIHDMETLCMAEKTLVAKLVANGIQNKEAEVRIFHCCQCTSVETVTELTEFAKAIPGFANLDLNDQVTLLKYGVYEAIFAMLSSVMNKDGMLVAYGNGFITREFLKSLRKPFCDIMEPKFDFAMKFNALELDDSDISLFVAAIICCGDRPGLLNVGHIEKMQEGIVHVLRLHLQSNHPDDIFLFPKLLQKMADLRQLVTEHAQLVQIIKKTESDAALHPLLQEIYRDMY

Compound	AC50
O=S(=O)(O)C(F)(F)C(F)(F)C(F)(F)C(F)(F)C(F)(F)C(F)(F)F	23 µM (active)
O=C(O)C(F)(F)C(F)(F)C(F)(F)C(F)(F)C(F)(F)C(F)(F)C(F)(F)F	11.4 µM (active)
